Screening data from PubChem.
MARV entry inh: inhibitors of Marburg virus binding or cell entry; Potency, µM (doses to about 37.8 µM), hits mostly inhibitors; AID 540276; 300,000 tested, 1.8% active; Marburg virus pseudotyped entry inhibition, cell reporter; calls by dose curve; tested in HEK293 cells
LASV entry inh: Lassa virus entry inhibition. Lassa virus pseudotype entry inhibition, cell reporter. Potency, µM (top dose mostly 37.9 µM), usual class: inhibitors. 300,000 tested, 1.2% active; calls by dose curve; tested in HEK293 cells; also: nearly all actives have a fitted effect of over 50% in size
VACV mCherry inh: inhibitors of vaccinia virus infection (mCherry reporter signal). Potency, µM (highest dose often 36.5 µM), actives largely listed as inhibitors. Vaccinia virus mCherry reporter infection, fluorescence. 310,000 tested, 0.63% active; calls by dose curve; tested in A549 cells; also: nearly all actives have a fitted effect of over 35% in size
HCV inhibitor: inhibitors of hepatitis C virus infection; Potency, µM (highest dose often 41.8 µM), actives largely listed as inhibitors; AID 651820; 340,000 tested, 3.4% active; Huh7.5.1 HCVcc-Cre infection, luciferase reporter, 44 h; active = well fitted inhibition curve with a large enough effect; inconclusive = small, poorly fitted or top-dose-only effect, or another doubt; inactive = no such curve, though single readings can be large or run the other way
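A cell-based infection assay in which seeded cells (1,000 per well) receive test compound after 4 h, are inoculated with HCVcc-Cre at approximately 0.5 moi, and are incubated 44 h before luminescence detection.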
VACV Venus inh: vaccinia inhibition (Venus reporter) | 330,000 tested, 0.46% active | Vaccinia virus Venus reporter expression, fluorescence | Potency, µM (titrated, usually from 36.5 µM), usual class: inhibitors; calls by dose curve; tested in A549 cells; also: nearly all actives have a fitted effect of over 30% in size
Numbers stand for hits; 0 = inactive; ? = inconclusive; - = not tested or not shown; [ ] = another dose, or the depositor's remark. Sampled rows, rich in hits. Any-hit rate of the full collection: about 4.6%.

SMILES | MARV entry inh | LASV entry inh | VACV mCherry inh | HCV inhibitor | VACV Venus inh
OCCCCNCc1ccc(OCc2ccc(Cl)cc2Cl)cc1 | 5.8µM | ? | 28µM | 6.3µM | ?
CC(=O)c1ccc(NC(=O)CSc2nc(=O)n(Cc3ccncc3)c3c2CCC3)cc1 | - | 0 | 0 | - | 0
COc1ccc(CNc2nc3ccccc3n2CCN2CCOCC2)cc1 | 0 | 0 | 0 | 0 | ?
COc1ccc2c(c[n+](C)c3c4cc5c(cc4ccc23)OCO5)c1OC | 7.3µM | 4.1µM | ? | - | ?
O=C(C1CCCN(S(=O)(=O)c2cccc3nsnc23)C1)N1CC=C(c2ccccc2)CC1 (stereo not drawn) | ? | ? | ? | 13µM | ?
CC(C)(C)OC(=O)N(CCc1ccccc1)Cc1cccc(OCc2cccc(NC(=O)C3CCC3)c2)c1 | - | - | 0 | 0[8.37 µM] | 0
O=C(O)c1ccc(/C=N/Nc2cccc(C(F)(F)F)c2)cc1 | 0 | - | 0 | 0 | 0
CC1Cc2cc(S(=O)(=O)N3CCC(C(=O)NCc4ccco4)CC3)ccc2N1C(=O)C1CCC1 (stereo not drawn) | 13µM | ? | 0 | ? | 0
CCS(=O)(=O)CCSc1nc(C)cc(C)c1C#N | 0 | ? | 0 | 0 | 0
CC(C)c1c(O)ccc2c1CC[C@H]1C(C)(C)CCC[C@]21C | - | - | 0 | 2µM | ?
COc1cccc(-c2cc(C(F)(F)F)nc(-n3cncn3)n2)c1 | ? | 0 | - | 0 | -
Cc1cc(C)n(-c2nc3ccccc3c(=O)n2OCC#N)n1 | 7.9µM | ? | 2.5µM | ? | ?
CC1CN(S(=O)(=O)c2ccc(C(=O)Nc3nnc(-c4ccc5c(c4)CCCC5)o3)cc2)CC(C)O1 (stereo not drawn) | 0 | - | 8.9µM | 0 | ?
COC(=O)CSc1nc2c(c(-c3ccc(C)o3)c1C#N)CCCC2 | 0 | 0 | - | 5.62µM | -
CCOc1ccc(-n2cc(-c3ccccc3)c3c(NCc4ccc(F)cc4)ncnc32)cc1 | - | 0 | 0 | - | 0
Cc1ccc(/C=N/Nc2nc(N3CCCCC3)nc(N3CCCCC3)n2)o1 | 0 | ? | 0 | ? | 0
Cc1cc(O)cc(O)c1-c1onc(C(F)(F)F)c1-c1cscn1 | ? | 0 | - | ? | ?
COc1ccc(N(C(=O)CCl)C(C(=O)NCCc2ccccc2)c2cccs2)cc1Cl (stereo not drawn) | ? | 26µM | ? | 0.56µM | 10µM
Cc1cccnc1Nc1nc(-c2ccccc2)cs1 | - | - | - | 16µM | -
Cc1c(O)cccc1C(=O)N[C@@H](CSc1ccccc1)[C@H](O)CN1C[C@H]2CCCC[C@H]2C[C@H]1C(=O)NC(C)(C)C | - | - | ? | 10µM | ?
Cc1cc(C)c(/C=N/NC(=O)c2nnn(-c3nonc3N)c2CN2CCC(C)CC2)c(C)c1 | ? | ? | 0 | ? | 0
COC(=O)C1=C(C(=O)OC)[C@@H]2N(Cc3ccccc3)c3ccccc3[C@@]23C[C@@H](C(=O)OC)N(C(=O)c2ccc(Br)cc2)C3=N1 | - | - | ? | 0 | 10µM
CC(C)Nc1nc(-c2ccccc2)nc(-n2ccnc2)n1 | ? | 0 | - | 2.8µM | -
COc1ccc(CCNC(=O)COc2coc(CN3c4ccccc4CC3C)cc2=O)cc1OC (stereo not drawn) | ? | ? | 0 | 11µM | 0
COc1ccccc1CNc1ncnc2sc(C(=O)N3CCN(C)CC3)c(C)c12 | - | - | 0 | - | 0
SMILES | MARV entry inh | LASV entry inh | VACV mCherry inh | HCV inhibitor | VACV Venus inh
C[n+]1c(/C=C/c2ccnc3ccccc23)cc(/C=C/c2ccnc3ccccc23)c2ccccc21 | - | - | 0 | - | 0
COCc1nnc(NC(=O)c2ccc(S(=O)(=O)N3CCCc4ccccc43)cc2)o1 | ? | ? | ? | 13µM | ?
COc1ccc2[nH]c3nc(SC(C)C)nnc3c2c1 | ? | 2.2µM | 0 | 0 | 0
Cc1cc(C(=O)NCCN2Cc3ccccc3OC(c3ccccc3F)C2)no1 (stereo not drawn) | - | - | 0 | - | 0
COc1ccc(C(=O)C2CCCN(Cc3cccc(C)n3)C2)c(OC)c1 (stereo not drawn) | ? | ? | 0 | ? | 0
CCn1c(Cn2nnc(-c3ccccc3)n2)nnc1SCC(=O)Nc1cccc(C(C)=O)c1 | 0 | 0 | 0 | 35.5µM | 0
COc1ccccc1/C=C/c1nc2ccccc2n1C(C)C | 0 | 0 | 0 | - | 0
CC1CCc2nc(NC(=O)Cc3cccs3)sc2C1 (stereo not drawn) | 0 | 0 | - | ? | 0
CCCNC(=O)C(Cc1ccc(OC)cc1)NC(=O)c1ccc(C#N)cc1 (stereo not drawn) | - | - | 0 | 3.2µM | 0
COc1ccc2[nH]c3c(c2c1)CCN1C(=O)C(CC(=O)NCC24CC5CC(CC(C5)C2)C4)C[C@H](C(=O)N2CCCCC2)[C@@]31C (stereo partly drawn) | - | - | ? | 25µM | ?
CCOC(=O)c1ccc(NC(=O)c2c(NCc3sccc3C)sc3c2CCCCC3)cc1 | - | 0 | 0 | - | 0
COc1ccc(NC(=O)[C@@H]2CC=C[C@@H]3CCN(C4CC4)C(=O)[C@@H]32)cc1 | - | - | 0 | - | 0
COc1cc(CNCc2ccccc2)cc(Cl)c1OC | ? | 0 | ? | 0 | 0
COc1cccc(C(=O)C2CCCN(C/C=C/c3ccccc3OC)C2)c1 (stereo not drawn) | ? | 0 | 0 | 0 | 0
CCCc1nc(NCc2ccccc2)c(C#N)c2c1CCCC2 | 0 | 0 | 0 | 0 | 0
COc1ccc(-c2c3c(=O)n(C)c(=O)n(C)c3cn2C2CCCCC2)cc1 | ? | ? | 0 | 25µM | 0
CCc1ccccc1Nc1nc(N)nc(COC(=O)CCC(=O)c2ccc(F)cc2)n1 | ? | 10µM | 0 | 0 | 0
